Screening results from PubChem BioAssay.
TGFb SMAD3 inh – qHTS for Inhibitors of TGF-b; hit rate 1.2% among 410,000; AID 588855, 2011; HepG2 CAGA-GFP TGF-b/SMAD3 reporter, GFP fluorescence, 18 h; TGF-beta stimulated, 500 pg/mL final; Potency, µM (titrated, usually from 46.1 µM), inactives show at the top dose activity, negative = inhibition, actives largely listed as inhibitors; note: potency is the fitted concentration of half-maximal effect; % is set by controls: 0 for no effect and ±100 for the full control effect; nearly all actives have a fitted effect of over 65% in size
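Cell-based qHTS in HEPG2 carrying a CAGA-GFP Smad reporter; compounds added before 500 pg/mL final TGF-beta, 18 h incubation at 37 degrees C, GFP fluorescence quantified per cell by imaging cytometry.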
TDP1 cell CPT – qHTS for Inhibitors of human tyrosyl-DNA phosphodiesterase 1 (TDP1): qHTS in cells in presence of CPT; Potency, µM (doses to about 46.2 µM), for inactives: at the highest dose activity change, negative = growth inhibition, hits mostly inhibitors; chicken DT40 Tdp1-/-;hTDP1 cells + 20 nM CPT, ATP luminescence, 48 h; hit rate 12% among 420,000; note: potency is the fitted concentration of half-maximal effect; % is set by controls: 0 for no effect and ±100 for the full control effect; nearly all actives have a fitted effect of over 55% in size
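Chicken DT40 Tdp1-/- cells stably complemented with human TDP1 were seeded at 400 cells/well in medium containing 20 nM camptothecin, exposed to pin-transferred compounds, and grown at 37 °C for at least 48 hr. Viability was read as ATP luminescence.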
ASM inhibitor – Inhibitors of Secretory Acid Sphingomyelinase (S-ASM): qHTS; Sphingomyelin phosphodiesterase (Homo sapiens), P17405; Potency, µM (series often up to 57.5 µM), without a hit: at the top dose activity change, negative = inhibition, actives largely listed as inhibitors; AID 504937, 2011; hit rate 0.006% among 340,000; placental ASM, HMU-PC fluorogenic substrate, 60 min; note: potency is the fitted concentration of half-maximal effect
Target sequence (P17405 47-631 limits assumed): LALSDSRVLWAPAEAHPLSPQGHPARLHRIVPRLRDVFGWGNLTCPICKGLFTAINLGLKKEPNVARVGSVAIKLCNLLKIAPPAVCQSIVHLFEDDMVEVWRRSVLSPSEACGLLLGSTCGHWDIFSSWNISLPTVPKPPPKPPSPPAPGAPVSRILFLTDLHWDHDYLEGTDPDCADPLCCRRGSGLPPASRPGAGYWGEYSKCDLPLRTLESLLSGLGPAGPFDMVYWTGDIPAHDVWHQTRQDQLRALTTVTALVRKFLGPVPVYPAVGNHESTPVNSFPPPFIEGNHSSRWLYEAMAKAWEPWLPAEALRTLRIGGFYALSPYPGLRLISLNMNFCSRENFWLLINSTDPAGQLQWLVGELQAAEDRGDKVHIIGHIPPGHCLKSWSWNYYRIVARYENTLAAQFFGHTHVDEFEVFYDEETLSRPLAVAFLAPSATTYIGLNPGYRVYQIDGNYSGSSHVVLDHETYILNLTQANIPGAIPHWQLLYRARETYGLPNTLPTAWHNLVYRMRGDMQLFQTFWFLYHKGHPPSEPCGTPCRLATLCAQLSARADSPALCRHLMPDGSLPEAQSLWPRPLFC
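Human placenta-derived ASM preincubated with compound 10 min at room temperature, then reacted with 9 uM (final) fluorogenic HMU-PC substrate for 60 min at 37 C. Stop solution raises pH to 10; fluorescence read at Ex 386/Em 447 nm.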
DT40 TDP1 no CPT – qHTS for Inhibitors of human tyrosyl-DNA phosphodiesterase 1 (TDP1): qHTS in cells in absence of CPT; Potency, µM (doses to about 46.2 µM), for inactives: at the top dose activity change, negative = growth inhibition, usual class: inhibitors; AID 686978, 2013; hit rate 15% among 420,000; DT40 Tdp1-/- hTDP1 cells, no CPT, ATP luminescence, 48 h; note: potency is the fitted concentration of half-maximal effect; % is set by controls: 0 for no effect and ±100 for the full control effect; nearly all actives have a fitted effect of over 55% in size
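Cells were dispensed at 400 per well, compounds added by pin tool, plates incubated ≥48 hr at 37 °C, then CellTiter-Glo added for 30 min at room temperature before luminescence reading. Line: DT40 Tdp1-/- complemented with hTDP1; camptothecin omitted.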
IL-1B inflam inh – qHTS for Inhibitors of Inflammasome Signaling: IL-1-beta AlphaLISA Primary Screen. activity change, % at 57.5 µM. AID 743279, 2014. hit rate 4.7% among 360,000. THP-1 LPS/ATP IL-1B secretion, AlphaLISA, 16 h; hits give low values; in the data active = activity change below about -50%; inconclusive = mostly about -30% to -49%; note: % is set by controls: 0 for no effect and ±100 for the full control effect
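THP-1 cells pretreated 1 hr with compounds (up to 57.5 uM final), then stimulated with LPS (250 ng/mL final) plus ATP (1.25 mM final); secreted IL-1B measured by AlphaLISA after 16 hr, decreased signal indicating inhibition.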
HepG2 viability – qHTS for Inhibitors of TGF-b: Cytotox Counterscreen; HepG2 CAGA-GFP viability, ATP luminescence, 18 h; Potency, µM (titrated, usually from 46.1 µM), for the others: at the top dose activity change, negative = cytotoxicity, actives largely listed as cytotoxic; hit rate 0.76% among 410,000; note: potency is the fitted concentration of half-maximal effect
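HepG2 CAGA-GFP cells (1000/well, DMEM with 1% FBS) received compound, then TGF-beta at 500 pg/mL final, and were incubated 18 hours at 37 degrees C. Viability was read by CellTiter-Glo luminescence. Media-only wells were set as complete cell-killing and DMSO as no toxicity.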
The depositor's hits bear a star; ? = inconclusive; · = not tested or not shown. An excerpt weighted towards active compounds, which were near 19% of everything screened. Unless noted, calls come from the whole dose curve; as a rule, active = well fitted curve in the direction sought with a large enough effect; inconclusive = small, poorly fitted or top-dose-only effect, or another doubt; inactive = no such curve, though single readings can be large; an effect the other way counts as inactive or inconclusive.

SMILES	TGFb SMAD3 inh	TDP1 cell CPT	ASM inhibitor	DT40 TDP1 no CPT	IL-1B inflam inh	HepG2 viability
CC(C)(C)n1ncc2c(=O)n(Cc3ccccc3F)cnc21	-7%	·	·	·	·	-17%
Oc1ccc(-c2nc(-c3ccccc3)c(-c3ccc(Br)cc3)[nH]2)cc1	?	?	·	?	·	-111%
O=S(=O)(O)c1cc(O)c2c(N=Nc3ccc(Nc4ccccc4)c4c(S(=O)(=O)O)cccc34)cc(S(=O)(=O)O)cc2c1	·	19µM*	·	13µM*	·	·
Cc1c(C)c2ccc(O[C@@H]3O[C@H](CO)[C@@H](O)[C@H](O)[C@H]3O)c(C)c2oc1=O	-1%	28%	0%	-23%	-16	-8%
Nc1ccc2c(c1)nnn2-c1ccccc1	-3%	-4%	210%	-22%	-79*	-5%
O=C(O)c1ccc2nc(-c3ccco3)c(-c3ccco3)nc2c1	-6%	-10%	282%	-24%	8	-2%
COc1cccc(N2CCN(C(=O)c3c4c(nc5ccccc35)C(=O)N(C3CCCCC3)C4)CC2)c1	38%	21µM*	·	16µM*	·	4%
Cc1ccc(-c2nc(SCC(=O)NCC3CCCO3)c(-c3ccc(C)cc3)[nH]2)cc1 (stereo unspecified)	?	?	1%	?	-23	-10%
O=c1c2cnn(-c3ccccc3)c2nc(-c2cccs2)n1-c1cccc(Cl)c1	?	15µM*	-15%	9.2µM*	-2	-2%
CN(C(=O)c1ccc(NC(=O)Cc2ccc(NC(=O)C3CCN(C(=O)CCc4ccccc4)CC3)cc2)cc1)C1CCCC1	-3%	23µM*	-2%	21µM*	19	1%
CC(C)(C(N)=O)N1CCN(c2ncc(C(F)(F)F)cc2Cl)CC1	-10%	15µM*	-1%	15µM*	-20	-25%
Cc1c(Cl)cccc1NC(=S)/C(=C(\[O-])c1ccc(Cl)s1)[n+]1ccccc1	1%	-22%	-1%	-23%	-70*	-13%
COc1ccc(S(=O)(=O)N2CCC(C(=O)NCCCN3CCOCC3)CC2)cc1	-23%	-1%	0%	-3%	3	-12%
COc1cc(OC)c2ccc(=O)oc2c1C(CCN1CCCC1)c1ccc(N(C)C)cc1 (stereo unspecified)	-11%	9.2µM*	4%	?	-2	-2%
COc1ccc(NS(=O)(=O)c2ccc(NS(=O)(=O)c3ccc4c(c3)OCCO4)cc2)cc1	?	?	·	?	·	-2%
C/C(=N\Nc1ccc2nncn2n1)c1ccccn1	-15%	2.3µM*	-2%	4.6µM*	89	-2%
CO[C@H]1C=CO[C@@]2(C)Oc3c(C)c(O)c4c(O)c(c5c(nc6cc(C)ccn65)c4c3C2=O)NC(=O)/C(C)=C\C=C[C@H](C)[C@H](O)[C@@H](C)[C@@H](O)[C@@H](C)[C@H](OC(C)=O)[C@@H]1C	·	?	·	13µM*	·	·
COc1cc(OC)c(NC(=O)N2CCc3cc(OC)c(OC)cc3C2CC(=O)O)cc1Cl (stereo unspecified)	4%	15µM*	·	8.2µM*	·	1%
Brc1cccc[n+]1Cc1ccccc1C[n+]1ccccc1Br	35%	?	·	-25%	·	-19%
O=C(Nc1ccccc1)Nc1cccn(Cc2c(F)cccc2Cl)c1=O	?	-25%	-5%	?	-61*	-27%
Cc1onc(-c2ccccc2)c1C(=O)NNC(=S)NC(=O)c1ccc2c(c1)OCO2	?	-94%	-1%	1.6µM*	58	-17%
Cc1ccccc1N=Nc1c(C)[nH]n(-c2ccccc2)c1=O	12%	9%	-3%	-22%	19	-3%
COc1ccc(CCNc2ncnc3c2nnn3C)cc1	?	16µM*	·	21µM*	·	-30%
COc1ccc(/C=N/NC(=O)c2cc(-c3cccnc3)nc3ccccc23)c(OC)c1	5%	?	45%	4.6µM*	27	1%
FC(F)(F)c1cc(Nc2ccccc2)nc(-c2ccccn2)n1	-20%	?	-2%	26µM*	-22	-7%
SMILES	TGFb SMAD3 inh	TDP1 cell CPT	ASM inhibitor	DT40 TDP1 no CPT	IL-1B inflam inh	HepG2 viability
C#CCOCCOCCOCCNc1nc(N2CCN(C(=O)CCCCCCCCCCNC(=O)[C@H](CCCCN)n3cc(C)nn3)CC2)nc(N2CCN(C(=O)CCCCCCCCCCNC(=O)[C@@H]([C@H](C)O)n3cc(C)nn3)CC2)n1	?	?	-12%	?	-60*	-41%
CC(CCc1ccccc1)NC(=O)CN1CCN(c2ccc(O)cc2)CC1 (stereo unspecified)	0%	?	-4%	?	8	-2%
CCOc1ccccc1CNC(=O)c1ccc(Cn2c(=O)c3cccn3c3cccnc32)cc1	-8%	-21%	·	0%	·	-23%
Cc1ccc(CSc2cn(CC(=O)N3CCCC3)c3ccccc23)cc1	?	16µM*	·	16µM*	·	-35%
CC(C)C(c1nnnn1C1CCCCC1)N1CCc2ccccc21 (stereo unspecified)	-3%	?	-3%	?	5	-11%
CCCCN(CC)CCNC(=O)c1c(C)oc2ncnc(N3CCOCC3)c12	16%	-7%	·	-5%	·	7%
CCOc1cc(CNCc2ccccc2)ccc1OCc1ccc(Cl)cc1	?	23µM*	-2%	5.8µM*	-94*	-97%
C[C@H]1CN([C@@H](C)CO)C(=O)CCCn2nncc2CO[C@H]1CN(C)S(=O)(=O)c1ccc2ccccc2c1	-9%	?	·	23µM*	-11	-24%
COC(=O)c1nnn(-c2cccc(C)c2)c1N	5%	·	·	·	·	1%
COc1cccc(N2CCN(C(=O)c3ccc(CS(=O)c4ccccc4Cl)o3)CC2)c1 (stereo unspecified)	11µM*	0.029µM*	-1%	0.0052µM*	55	-35%
COc1ccc(S(=O)(=O)N2CCc3ccccc32)cc1[N+](=O)[O-]	-4%	23µM*	-5%	?	-2	-2%
Cc1ccc2oc(-c3cccc(NC(=O)Cc4cccs4)c3)nc2c1	6%	-12%	5%	-9%	15	15%
CCCN(CC(=O)Nc1ccccc1OC)C(=O)c1ccc2[nH]c3c(c2c1)CC(C)CC3 (stereo unspecified)	?	?	-13%	?	-59*	-25%
